The supplement of paper PMC6555819

Key:
Assay in all cases: PBM binding z-score (relative to random genomic background probes); higher = stronger binding; sequences stand for … in GC…GCGATTGACAGCGTAGAATGAAGG
[1] = system: RARb homodimer (NR concentration 270 nM)
Procedure, shortened: (§1)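 Probes were double-stranded and carried 34-nt variable regions with direct-repeat seeds, single-nucleotide variants, half-site ablations and random human genomic background sequences, printed on custom Agilent 4×180K protein-binding microarrays. Arrays were incubated 1 h with ligand-free nuclear receptor dimers in PBS pH 7.4, 2% milk, 0.02% Triton X-100, 1 mM DTT, 0.2 mg/mL BSA and 0.4 mg/ml salmon testes DNA. Antibodies against each partner (one per run) detected binding, and scanned fluorescence was regression-normalized. Binding z-scores use the random background probes as reference.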

[2] = system: RARg:RXRa (NR concentration 270 nM, RXRa partner concentration 90 nM)
Procedure, shortened: as §1

[3] = system: RARg homodimer (NR concentration 270 nM)
Procedure, shortened: as §1

[4] = system: RXRa DBDmut IVT, anti-RXR (DBD mutation: RXRa K156A/R161A, NR concentration 90 nM)
Procedure, shortened: as §1

[5] = system: RXRa homodimer (NR concentration 180 nM)
Procedure, shortened: as §1

[6] = system: THRa:RXRa (NR concentration 90 nM, RXRa partner concentration 90 nM)
Procedure, shortened: as §1

[7] = system: THRa homodimer (NR concentration 90 nM)
Procedure, shortened: as §1

[8] = system: VDR:RXRa (NR concentration 270 nM, RXRa partner concentration 90 nM)
Procedure, shortened: as §1

[9] = system: VDR homodimer (NR concentration 270 nM)
Procedure, shortened: as §1

Row | Sequence | PBM binding z-score [1] | PBM binding z-score [2] | PBM binding z-score [3] | PBM binding z-score [4] | PBM binding z-score [5] | PBM binding z-score [6] | PBM binding z-score [7] | PBM binding z-score [8] | PBM binding z-score [9]
1 | AATACAGGGTCACCGTAGGCCAGAGTACGCACAG | 3.94 | 6.08 | 5.9 | 2.62 | 7.11 | 4.55 | 1.77 | 5.2 | 2.81
2 | TTACCAAGGTGAGCTGAGGTAGTTGATCCAACTC | 0.264 | -0.0541 | 0.00581 | -0.913 | -0.0499 | 3.02 | 0.0435 | -0.45 | -0.88
3 | CGTCCAAGATCAGAGAGGTCAGTGAATGCCGAGT | 3.9 | 2.95 | 3 | 0.949 | 2.5 | 2.64 | 0.926 | 3.82 | 2.37
4 | TCTTGTAGATCAATATAGGTTAAGAAAGTGCGCT | 0.819 | 0.579 | 0.586 | 1.31 | 0.962 | 1.03 | -0.0282 | 1.24 | 0.0852
5 | TGGCAAAGTTCAAAGGTAACGTAAGTATCCACAC | 4.03 | 6.21 | 5.81 | 4.22 | 7.78 | 3.41 | -0.0262 | 5.01 | 4.04
6 | ACAATTAGTTGACTTAGGGCAACCGATACGACGC | 1.03 | 0.677 | 0.936 | 0.628 | 0.455 | 1.37 | 0.444 | 0.376 | 0.709
7 | ATCTCCAGGTAAAGTTCAGTGAAAGATCGATAGA | 2.77 | 2.26 | 2.51 | 1.38 | 1.52 | 1.73 | 0.709 | 1.83 | 1.92
8 | ACGGACAGGTGATGAAGGTAACTCAGGCTATCAT | 0.711 | 0.496 | 0.813 | 0.19 | 0.31 | 1.02 | 0.438 | 0.367 | 0.327
9 | AATACAGGGTCACTAGACCAGAGTAGGTACGAAT | 2.96 | 4.98 | 4.81 | 2.68 | 5.91 | 3.24 | 1.08 | 3.98 | 2.54
10 | TCTTGTAGACCAAGCAGGTTAAGAAAGCCTGAGT | 0.377 | 0.0625 | -0.186 | 0.787 | 0.346 | 0.395 | -0.407 | 0.582 | 0.173
11 | CGTCCAAGGTCAATGCTAGGTCAGTTAAAGCATT | 5.03 | 7.56 | 6.8 | 3.49 | 5.03 | 4.67 | 2.9 | 5.01 | 3.2
12 | TCTATTAGTTGAAGGGCAACCTACGAGTCCGTTT | 1.2 | 0.698 | 0.806 | 1.51 | 0.858 | 0.233 | -0.0206 | 0.986 | 1.42
13 | AGAACGAGGGCAATGGGTTGATAGCACGGGTGGC | 1.6 | 1.47 | 1.68 | 1.84 | 1.09 | 1.12 | 0.645 | 5.47 | 4.19
